Results: PubChem BioAssay
Where “and” joins values, the source holds several entries; their conditions need not be identical. Identical values can stand only once. Calls of active or inactive are those of the source.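 How the source made its calls, unless noted: active means thallium flux through the channel raised or lowered by more than 3 SD from vehicle-only wells, actives on both sides; inactive means the rest.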

Key:
[1] = stimulators of nuclear beta-catenin in C2C12, primary screen, imaging, WNT3A-conditioned medium, mouse C2C12, NPC library (AID 1117326; in the data active means nuclear beta-catenin stimulation mostly above about 4.2%, no sharp cut-off; inactive means mostly below about 10%); conditions: stronger effect = higher value
[2] = stimulators of insulin release from INS-1E, primary screen, cell-based, 5 mM glucose, NPC library (AID 1117329;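 active means compound raises insulin release from rat beta cells at 5 mM glucose, no numeric limit stated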); conditions: rat INS-1E insulin secretion, at 10 µM, stronger effect = higher value
[3] = growth inhibition of GSK3B-pretreated HCT116 cells – cell-based, CellTiter-Glo, 0.2 to 20 µM (AID 1117336;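 active means compounds lowering colon cancer cell viability after pretreatment blocking the GSK3B kinase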); conditions: HCT116 viability after GSK3B inhibitor, at 20 µM, stronger effect = higher value
[4] = inhibition of endothelial tube formation, primary screen, imaging, VEGF stimulated, CD31 staining, tube area, NPC library (AID 1117340;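 active means compound that reduces growth-factor-driven endothelial tube area in a mixed cell culture, no cutoff stated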); conditions: VEGF-stimulated ADSC/ECFC co-culture, at 10 µM, stronger effect = higher value
[5] = glucagon-like peptide 1 release enhancers, primary assay, NCI-H716 cell line, NPC library (AID 1117341;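 active means compound raises GLP1 secretion from the human gut endocrine cells, with no numeric limit stated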); conditions: NCI-H716 cells, at 10 µM, stronger effect = higher value
[6] = HCT116 colon cancer cell growth inhibition, primary screen, CellTiter-Glo luminescence, NPC library (AID 1117342;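 active means compounds that lower survival of HCT116 colon cancer cells in the luminescence readout, no numeric limit stated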); conditions: at 20 µM (top of the series)
[7] = CellTiter-Glo luminescent readout of SW480 viability loss, NPC library primary (AID 1117343;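 active means compounds that lower viability of the colon cancer cells in the luminescence readout, with no numeric limit stated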); conditions: CellTiter-Glo luminescence; at 20 µM (top of the series)
[8] = decreased DLD-1 cellular survival, CellTiter-Glo luminescent readout, NPC compound collection, primary HTS (AID 1117346;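 active means compounds that lower survival of DLD-1 colon cancer cells in the luminescence readout, no cutoff given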); conditions: DLD-1 viability, CellTiter-Glo luminescence; at 20 µM (top of the series)
[9] = biological target: 6-phosphogluconate dehydrogenase, decarboxylating (Homo sapiens) (UniProt P52209); test: 6PGD enzyme inhibitors, primary screen, biochemical, human, recombinant enzyme, NADPH absorbance (AID 1159550;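 active means at least 20% inhibition of 6-phosphogluconate dehydrogenase activity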); conditions: recombinant 6PGD, NADPH absorbance 341 nm; at 10 µM; stronger effect = higher value
6-phosphogluconate dehydrogenase, decarboxylating (Homo sapiens), sequence (P52209 whole entry, looked up): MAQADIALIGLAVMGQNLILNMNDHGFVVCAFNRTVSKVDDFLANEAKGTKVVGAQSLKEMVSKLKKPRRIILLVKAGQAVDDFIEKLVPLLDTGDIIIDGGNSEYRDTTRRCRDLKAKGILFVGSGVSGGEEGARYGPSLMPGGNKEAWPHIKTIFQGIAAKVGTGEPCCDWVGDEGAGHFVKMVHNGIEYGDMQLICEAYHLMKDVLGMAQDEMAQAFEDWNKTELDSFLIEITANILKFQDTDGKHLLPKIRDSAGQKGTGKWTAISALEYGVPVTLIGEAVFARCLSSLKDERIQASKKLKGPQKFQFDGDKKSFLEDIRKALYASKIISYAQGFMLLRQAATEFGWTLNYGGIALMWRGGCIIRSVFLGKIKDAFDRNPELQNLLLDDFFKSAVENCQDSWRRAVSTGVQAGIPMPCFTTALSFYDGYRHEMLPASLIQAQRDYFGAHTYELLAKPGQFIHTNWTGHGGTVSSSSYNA

[10] = modulation of C. elegans fzo-1 (AID 1259413; call rule not given here;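 further: fzo-1 mutant C. elegans worms in liquid wells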); conditions: C. elegans fzo-1 modulator screen, mean read-out; stronger effect = higher value
[11] = differential killing of epithelial or mesenchymal cells, primary screen, imaging, PC-3E GFP, TEM4-18 mCherry, co-culture (AID 1345086;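 active means compounds killing one labelled cell type while sparing the other, by normalised counts and ratio limits, not self-fluorescent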;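 on all read-outs here: cells exposed to compound for 72 h before imaging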;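 on red/green cell ratio (normalised): normalised mesenchymal count divided by normalised epithelial count so high means epithelial killing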); conditions: imaging cell counts, at 1 µM; for red/green cell ratio (normalised): actives lie on both sides, counts scaled to control wells, 1 = unselective
[12] = survival rescue of mitochondrial mutant cells in low glucose, primary screen, MELAS cybrids, Rieske KO mouse fibroblasts, CellTiter-Glo (AID 1508586;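 active means mean z-score across replicates of 1.96 or higher in either the MELAS or the Rieske mutant cell line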;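 further: z relative to plate mean and SD of compound and empty wells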)
[13] = biological target: NAD(+) hydrolase SARM1 (Homo sapiens) (UniProt Q6SZW1); test: SARM1 TIR NADase inhibitors, cell lysate, NAD-Glo luminescence (AID 1508614;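 active means compound whose remaining NAD level is above about 45 nM, limit read from the data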); conditions: SAM-TIR HEK293T lysate NADase, at 1 µM, stronger effect = higher value
NAD(+) hydrolase SARM1 (Homo sapiens), sequence (Q6SZW1 whole entry, looked up, the tested form may be a part): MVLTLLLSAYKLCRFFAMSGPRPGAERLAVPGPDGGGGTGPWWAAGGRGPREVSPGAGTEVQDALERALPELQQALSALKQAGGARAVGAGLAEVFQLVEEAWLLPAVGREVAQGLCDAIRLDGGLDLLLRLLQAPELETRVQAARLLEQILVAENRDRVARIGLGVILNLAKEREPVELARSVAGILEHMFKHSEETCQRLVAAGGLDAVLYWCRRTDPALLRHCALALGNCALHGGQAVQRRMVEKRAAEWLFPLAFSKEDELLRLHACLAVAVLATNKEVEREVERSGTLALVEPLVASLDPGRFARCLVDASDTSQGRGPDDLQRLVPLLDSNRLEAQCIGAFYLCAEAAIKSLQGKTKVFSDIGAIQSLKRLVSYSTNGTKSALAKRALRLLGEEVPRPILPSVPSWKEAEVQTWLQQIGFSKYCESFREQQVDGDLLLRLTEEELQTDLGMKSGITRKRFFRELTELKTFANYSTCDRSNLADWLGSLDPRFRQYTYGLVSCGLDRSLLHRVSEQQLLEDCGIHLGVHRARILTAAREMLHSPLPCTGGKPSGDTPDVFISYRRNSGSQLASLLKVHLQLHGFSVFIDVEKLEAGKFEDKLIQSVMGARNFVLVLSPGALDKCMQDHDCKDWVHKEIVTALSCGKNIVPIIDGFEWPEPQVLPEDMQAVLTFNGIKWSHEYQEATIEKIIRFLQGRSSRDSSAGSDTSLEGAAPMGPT

[14] = biological target: Mitogen-activated protein kinase 7 (Homo sapiens) (UniProt Q13164); test: ERK5 transactivation activators in reporter cells, primary screen, cell-based, HTS (AID 1508626;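 active means luciferase signal above three times the same-plate solvent-only control wells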;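 further: luciferase driven by Gal4-ERK5 fusion binding five Gal4 sites before minimal TATA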); conditions: HeLa Gal4-ERK5 transactivation, 18 h, at 5 µM, stronger effect = higher value
Mitogen-activated protein kinase 7 (Homo sapiens), sequence (Q13164 whole entry, looked up, the tested form may be a part): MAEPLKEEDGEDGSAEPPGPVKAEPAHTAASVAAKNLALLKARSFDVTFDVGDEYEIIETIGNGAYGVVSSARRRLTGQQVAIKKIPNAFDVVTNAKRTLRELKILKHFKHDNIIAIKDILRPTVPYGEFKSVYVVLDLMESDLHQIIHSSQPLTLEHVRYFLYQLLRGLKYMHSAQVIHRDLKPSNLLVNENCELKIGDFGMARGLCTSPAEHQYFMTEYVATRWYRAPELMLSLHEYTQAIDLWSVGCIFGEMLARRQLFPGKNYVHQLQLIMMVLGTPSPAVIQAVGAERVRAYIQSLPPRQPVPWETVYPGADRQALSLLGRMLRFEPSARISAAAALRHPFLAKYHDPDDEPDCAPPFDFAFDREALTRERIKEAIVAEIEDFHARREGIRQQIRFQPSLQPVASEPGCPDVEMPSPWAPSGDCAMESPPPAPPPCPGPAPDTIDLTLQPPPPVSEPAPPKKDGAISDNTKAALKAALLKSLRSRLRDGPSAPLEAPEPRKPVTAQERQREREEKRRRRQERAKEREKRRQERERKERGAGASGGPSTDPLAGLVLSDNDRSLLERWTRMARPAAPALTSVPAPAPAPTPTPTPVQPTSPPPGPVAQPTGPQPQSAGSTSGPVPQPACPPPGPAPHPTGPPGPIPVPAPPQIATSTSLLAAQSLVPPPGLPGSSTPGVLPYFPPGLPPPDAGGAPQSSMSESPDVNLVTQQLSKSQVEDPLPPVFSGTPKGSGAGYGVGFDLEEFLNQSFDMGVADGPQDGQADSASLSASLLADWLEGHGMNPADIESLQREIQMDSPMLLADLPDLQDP

[15] = system: F380Y; test: modulators of BK channel variants, profiling panel, selectivity assay, cell-based, U2OS BacMam, thallium flux, beta subunits (AID 1259406); conditions: at 30 µM;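 further: initial slope of Thallos dye fluorescence rise after thallium is added; log ratio against the mean of 0.3% DMSO vehicle wells on the same plate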
[16] = system: F380Y/beta1; test: as above; conditions: at 30 µM
[17] = system: F380Y/beta2Delta; test: as above; conditions: at 30 µM
[18] = sensitizers of A549 cells to miR-34 induction, primary screen, imaging, A549 dox-inducible miR-34, nuclei and caspase counts (AID 1347080;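 active means compounds whose cell count with miR-34 switched on is under 0.7 times the count with it off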); conditions: A549 miR-34 inducible, Hoechst nuclei count, 48 h
[19] = measured here: epithelial PC-3E GFP cell survival
[20] = measured here: mesenchymal TEM4-18 mCherry cell survival
[21] = MELAS cybrid survival, CellTiter-Glo 48 h, stronger effect = higher value
[22] = Rieske KO mouse fibroblast survival, CellTiter-Glo 72 h

CCc1cccc2c3c([nH]c12)C(CC)(CC(=O)O)OCC3 (configuration not stated)
0.3%: nuclear beta-catenin stimulation ([1]; stimulation, at 2 µM)
inactive: nuclear beta-catenin stimulation ([1]; at 10 µM) 0.9% | insulin secretion stimulation [2] -0.3% | viability decrease [3] -31.2% | tube area decrease [4] -16.6% | GLP1 secretion stimulation [5] -0.9% | inhibition of viability [6] 1.5% | viability decrease (inhibition) [7] -4.5% | viability decrease (inhibition) [8] -11.6% | inhibition [9] -23.2% | mean signal [10] 230 | red/green cell ratio (normalised) [11] 1.13 | z-score [12, 21] -0.968 | remaining NAD [13] 10 nM | luciferase signal [14] 164 AU | log fold change Tl+ flux [15] 0.0338 | log fold change Tl+ flux [16] 0.0385 | log fold change Tl+ flux [17] -0.0224
0.9: normalised cell number [11, 19]
-0.359: z-score [12, 22]
1.03: normalised cell number [11, 20]

N[C@@H](C(=O)N[C@@H]1C(=O)N2C(C(=O)O)=C(Cl)CS[C@H]12)c1ccccc1
1.1%: nuclear beta-catenin stimulation ([1]; stimulation, at 2 µM)
1.1: normalised cell number [11, 20]
inactive: nuclear beta-catenin stimulation ([1]; at 10 µM) 0.3% | insulin secretion stimulation [2] 1.9% | viability decrease [3] 12.5% | tube area decrease [4] -21% | GLP1 secretion stimulation [5] -1.7% | inhibition of viability [6] -1.63% | viability decrease (inhibition) [7] 26.8% | viability decrease (inhibition) [8] -20.5% | inhibition [9] -9.98% | mean signal [10] 277 | red/green cell ratio (normalised) [11] 1.23 | fold change ([18]; stronger effect = lower value, cell number ratio, induced over uninduced) 0.883 and 0.884 | z-score [12, 21] 0.0553 | remaining NAD [13] 10 nM | luciferase signal [14] 32 AU | log fold change Tl+ flux [15] -0.0277 | log fold change Tl+ flux [16] -0.0714 | log fold change Tl+ flux [17] -0.0661
8220 and 11700: cell count ([18]; measured here: total cells with miR-34 induction, stronger effect = lower value)
-0.142: z-score [12, 22]
0.9: normalised cell number [11, 19]
1.88 and 4.52: fold change ([18]; measured here: relative caspase fold change +Dox/-Dox)
9320 and 13200: cell count ([18]; measured here: total cells without miR-34 induction)

COc1cc2nc(N(C)CCCNC(=O)C3CCCO3)nc(N)c2cc1OC (configuration not stated)
1.09: normalised cell number [11, 20]
1.8%: nuclear beta-catenin stimulation ([1]; stimulation, at 2 µM)
1.18: normalised cell number [11, 19]
0.382 and 0.0438: z-score [12, 22]
inactive: nuclear beta-catenin stimulation ([1]; at 10 µM) 1.8% | insulin secretion stimulation [2] -0.3% | viability decrease [3] -24.4% | tube area decrease [4] -4.5% | GLP1 secretion stimulation [5] 14.6% | inhibition of viability [6] 21.1% | viability decrease (inhibition) [7] 19.4% | viability decrease (inhibition) [8] 0.1% | inhibition [9] 0.608% | mean signal [10] 257 | red/green cell ratio (normalised) [11] 0.93 | z-score [12, 21] -0.397 and -0.012 | remaining NAD [13] 10 nM | luciferase signal [14] 28 AU | log fold change Tl+ flux [15] 0.0271 | log fold change Tl+ flux [16] -0.0154 | log fold change Tl+ flux [17] 0.0311
